# Screening data from PubChem BioAssay.
# This excerpt belongs to a sample that is enriched for hits.
# Pf Dd2 growth = inhibitors of Plasmodium falciparum Dd2 growth; Potency, µM (titrated, usually from 28.9 µM), without a hit: at the top dose activity, negative = inhibition, hits mostly inhibitors; hit rate 4.3% among 120,000; AID 1347417; P. falciparum Dd2 growth, SYBR Green, 72 h; active = well fitted inhibition curve with a large enough effect;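 also: plate controls were DMSO vehicle for no effect and reference drug for full effect; nearly all actives have a fitted effect of over 65% in size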
#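 Infected erythrocytes (Dd2, 0.3% parasitemia, 2.5% hematocrit final) are added to compound in RPMI-1640/Albumax II medium, grown 72 h at 37C in low oxygen, then lysed with saponin/Triton-X containing SYBR Green and read by fluorescence.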
# Starred values were filed as active, the others as inactive; i = inactive; [ ] = dose if it differs, or a comment. Potency is read from the fitted curve at half-maximal effect.
SMILES,Pf Dd2 growth
CCn1cc(S(=O)(=O)N2CCCCC2c2nc(CCOc3ccc(F)cc3)no2)cn1 (stereo not drawn),-1%
C=CCNC(=O)[C@@H]1Cc2cn(CC=C)c3cccc(c23)[C@H](CC(C)C)N1,14µM*
CN1CC2(CCCN(C(=O)c3conc3-c3ccccc3)CC2)OC1=O (stereo not drawn),-1%
Cc1cnc(CCNS(=O)(=O)c2cn(C)cn2)n1CC1CC1,15%
NCc1ccc(-c2nc(C3CCOC3)nn2Cc2ccccc2)cc1 (stereo not drawn),4.5µM*
O=C(NCc1cccnc1)c1nc(-c2ccccc2)cc2[nH]ccc12,i
O=C(COc1ccccc1)N1CCC(O)(c2csc(CN3CCc4ccccc4C3)n2)CC1,-8%
Cn1ccnc1C(=O)N1CCCN(S(C)(=O)=O)C(c2ccccc2)CC(=O)NCC1 (stereo not drawn),i
CN1CCC(N2CC[C@@H]3[C@H]2C(=O)NC[C@H](CCC(=O)Nc2ccccc2)N3C)CC1,29%[44.1 µM]
Cc1noc(C)c1S(=O)(=O)N1CCC2(CC1)NCCc1c2[nH]c2ccccc12,5µM*
CCOc1ccc(CN2CCNC(=O)C2CC(=O)N2CCCCCC2)cc1 (stereo not drawn),2%
COc1ccc2[nH]c(C[C@@H]3C[C@@H](C(C)C)[C@H](CNC4CCN(C(C)=O)CC4)C=C3C)nc2n1,i
COCCOc1cc(C)c2c(c1C)C[C@H]([C@H](C)C(=O)Nc1ccccn1)CC2,13µM*
O=C1COCC2(CN(CCCc3ccccc3)C2)CN1Cc1ccccc1,-39%[44.1 µM]
O=C(CC1CCOCC1)NCc1ccc(N2CCOCC2)cc1,14%
O=C(OCC1CCCO1)c1ccc2c(c1)N(Cc1cccc(F)c1)C(=O)c1ccccc1S2(=O)=O (stereo not drawn),3%
CC(C)(C)C1CCc2nc(NC(=O)Cc3ccc(Cl)cc3)sc2C1 (stereo not drawn),10µM*
CC(C)c1ccc(C2c3c(-c4ccccc4O)n[nH]c3C(=O)N2Cc2ccncc2)cc1 (stereo not drawn),13µM*
CCN1C(=O)CCN(C(=O)c2ccc3cc[nH]c3c2)CC12CCOCC2,7%
COc1ccc(NC(=O)N[C@@H]2C=C[C@@H](c3c(C)nn(-c4ccc(C(C)C)cc4)c3C)C2)cc1,11µM*
COCCCNC(=O)N1CCCC(c2nc(C(C)C)no2)CCNC(=O)CC1 (stereo not drawn),7%
O=C(C1CCOCC1)N1CCC2(CN[S+](=O)([O-])c3cnccc3O2)C1 (stereo not drawn),30%
O=C(C1CC1)N1CCn2c(nn(-c3ccncc3)c2=O)C1,18%[44.1 µM]
O=C1Cc2c(-c3ccc(N4CCOCC4)cc3)n[nH]c2CN1CCc1ccncc1,-9%[44.1 µM]
CCC(=O)C1=C(c2cccc([N+](=O)[O-])c2)N(C(=O)CC)n2c(nnc2-c2ccccc2)S1,1.1µM*
SMILES,Pf Dd2 growth
CCc1ccccc1NC(=O)c1ccc2c(c1)N(Cc1cc(C)ccc1C)C(=O)c1ccccc1S2(=O)=O,7.1µM*
COc1ccc(NC(=O)c2oc3c(c2C)-c2nn(Cc4c(F)cccc4Cl)cc2CC3)c(OC)c1,i
CCOC(=O)C1(Cc2ccccc2C)CCCN(C(=O)c2cc[n+]([O-])cc2)C1 (stereo not drawn),-21%
Cc1ccc(N(CC(=O)NCc2ccc(F)cc2)S(=O)(=O)c2c(C)nn(C)c2C)cc1,0%
CN(C1CCCCC1)S(=O)(=O)c1ccc2c(c1)c(=O)c(C(=O)N1CCN(c3ccc(F)cc3)CC1)cn2C,60%
COc1ccc(Cl)cc1-n1c(/C=C/c2cccc3ccccc23)nc2ccccc2c1=O,9%
CCCS(=O)(=O)N1CC(c2noc(C3CCCN3CC3CC3)n2)C1 (stereo not drawn),-16%
COc1ccccc1C(=O)NCCSc1c(C)[nH]c2ccccc12,15%
CCOc1ccc(NC(=O)Cn2c(=O)n(CCc3ccccc3)c(=O)c3c4c(sc32)CCCC4)cc1,44%
O=C(Nc1c(C(=O)N2CCN(c3ccccc3)CC2)oc2ccccc12)c1ccccc1F,17%
O=C(CCc1nnn2c1CNCC2)NC1CC1,-6%
O=C(N[C@H]1CO[C@H]2[C@@H]1OC[C@@H]2n1cc(CC2CCCCC2)nn1)c1ccc(C(F)(F)F)cc1,i
O=C(NCc1cccc(F)c1)c1ccc2c(c1)CC(=O)N2Cc1ccccc1,i
CC(=O)N1Cc2ccccc2CC2(CCCN(CC3CCOCC3)C2)C1 (stereo not drawn),-5%
C[C@@]1(O)CCN(Cc2cccc(F)c2)C[C@H]1N1CCCC1,-23%[5.79 µM]
Cn1cc(-c2ccccc2F)c2nc(COc3ccc(C(=O)O)cc3)cn2c1=O,-14%[44.1 µM]
CC(C)N1CCC(O)(c2csc(CN3CC[C@@H](O)C3)n2)CC1,23%[44.1 µM]
Cc1ccccc1-c1nn(-c2ccc(F)cc2F)cc1CN1CCC[C@@H]1C(N)=O,-17%
Cc1ccc2c(C(=O)NCc3ccc(Cl)nc3)cnn2c1,-2%[44.1 µM]
Cc1nc(N2CCCCC2)n(CC(=O)Nc2cccc(F)c2)c(=O)c1C,4µM*
O=C(Nc1ccc(-c2cccc(F)c2)cc1)C1CCCN(C(=O)c2ccncc2)C1 (stereo not drawn),7.1µM*
COc1cc(NC(=O)c2nn(C)c3c2CS(=O)(=O)c2ccccc2-3)cc(OC)c1,-21%
CCOc1ccc(-n2c(SCC(=O)Nc3cc(C)on3)nc3c([nH]c4ccccc43)c2=O)cc1,i
CCN1CCN(C(c2ccc(OC)cc2)c2c(O)cc(C)n(CCOC)c2=O)CC1 (stereo not drawn),i
COC(=O)[C@@H]1Cc2c([nH]c3ccccc23)[C@H]2C[C@@H](NC(C)C)C[C@@H](c3ccc(C)cc3)N21,i
SMILES,Pf Dd2 growth
Cc1noc(C)c1-c1cc2cc(CN(C)C)oc2c(N2CCN(c3ccccn3)CC2)n1,-32%[44.1 µM]
COCCN1CCCCCC(O)c2cc(C(=O)NCc3ccccc3OC)ccc21 (stereo not drawn),i
Cc1ccc(CN(C(=O)c2ccco2)c2ccc(CC(=O)NCc3ccccc3)cc2)cc1,i
COc1ccccc1N1CCN(c2ccc(-c3nc(-c4ccccc4C)no3)cc2[N+](=O)[O-])CC1,17%
COCC1CN(C(C)=O)CC12CCN(Cc1ccc(Cl)c(F)c1)CC2 (stereo not drawn),-20%
C[C@H](C(=O)NCCN1CCOCC1)C1CC[C@@]2(C)Cc3sc(NC(=O)CC(C)(C)C)nc3[C@@H](C)[C@@H]2[C@H]1O (stereo partly drawn),-9%
Cc1ccc(-n2c(=O)c3c(cc(C)n3C)n(CC(=O)Nc3ccc4c(c3)OCO4)c2=O)cc1,-2%
COc1ccccc1OCc1nc2c(n1Cc1ccccc1)C(=O)N(Cc1cccc(Cl)c1)CCN2,10µM*
Cc1ccccc1OCC(=O)Nc1ccc2nc(SCC(=O)N(C)c3ccccc3)sc2c1,-28%
COc1ccc(OC)c(S(=O)(=O)N[C@H]2CO[C@H]3[C@@H]2OC[C@H]3OC(=O)Nc2cccc(C(F)(F)F)c2)c1,-18%
COc1ccc(NC(=O)N2CCc3c(C(=O)N(C)Cc4ccco4)cccc32)cc1,-15%
Cc1cc(Cn2cc3c4c(cccc42)[C@H](CC(C)C)N[C@H](C(=O)NCc2ccc(C)o2)C3)no1,13µM*
O=c1cc(-c2ccccn2)oc2c(NCc3ccccc3)nccc12,-14%[44.1 µM]
CC(C)(C)c1ccc(-c2cn(C[C@H]3CC4CCN3C[C@@H]4C(=O)NCc3ccccc3)nn2)cc1 (stereo partly drawn),i
O=C(N[C@@H]1CCOC[C@H]1OCc1cscn1)c1ccc(Cl)s1,-16%
